The results in this text go back to PubChem BioAssay AID624320 (Broad Institute, 2012).

Active and inactive are the calls of the source.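 The calls were made as follows: active = compounds lowering absorbance whose fitted half-effect dose is at most twice the highest valid tested dose; inconclusive = flat fit between 30 and 70% inhibition, or poor fit; inactive = the rest, including opposite-direction activity.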

The target of this assay is Protein disulfide-isomerase A6 (Homo sapiens) (UniProt Q15084). Briefly: ERp5 reductase inhibition selectivity check, dose response, selectivity assay for PDI inhibitor antithrombotic project, biochemical, insulin aggregation absorbance, dry powder samples (AID 624320).
Chain of Protein disulfide-isomerase A6 (Homo sapiens) (Q15084 whole entry, looked up): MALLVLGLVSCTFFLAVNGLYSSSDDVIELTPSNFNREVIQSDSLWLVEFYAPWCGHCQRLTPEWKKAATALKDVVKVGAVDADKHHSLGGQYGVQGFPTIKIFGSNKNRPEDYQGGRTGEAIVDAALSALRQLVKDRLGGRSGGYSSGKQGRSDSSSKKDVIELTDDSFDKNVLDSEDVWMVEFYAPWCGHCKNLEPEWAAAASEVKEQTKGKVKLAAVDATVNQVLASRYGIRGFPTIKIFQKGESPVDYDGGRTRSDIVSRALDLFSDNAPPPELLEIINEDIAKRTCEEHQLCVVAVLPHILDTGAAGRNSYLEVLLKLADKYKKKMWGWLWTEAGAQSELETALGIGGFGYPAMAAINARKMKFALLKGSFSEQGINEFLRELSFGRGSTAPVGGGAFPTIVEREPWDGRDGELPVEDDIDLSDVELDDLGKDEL

Regarding `C[C@H]1CN([C@@H](C)CO)C(=O)c2cccc(NS(C)(=O)=O)c2O[C@H]1CN(C)Cc1ccc(Oc2ccccc2)cc1`, the molecule was classed as inactive.
